From PubChem
Compounds with a hit are over-represented: about 11% of the library has one in this group of screens.
PNC assembly inh – High Content Assay for Compounds that inhibit the Assembly of the Perinucleolar Compartment. 140,000 tested, 3.1% active. activity change (PNC), negative = inhibition, % at 10 µM. PC3M PTB-GFP, PNC prevalence imaging, 16 h; hits give low values;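 active = readout at or below -70, meaning at least 70% loss of cells showing the perinucleolar compartment, a nuclear body marking cancer cells; inconclusive = readout between -30 and a set limit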;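 note: plate controls were DMSO wells for no effect and camptothecin positive control wells for full effect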
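PC3M cells stably expressing PTB-GFP, 750–1000 cells/well, treated 16 h at 37 °C with compound (23 nl of library stock), in duplicate. After paraformaldehyde fixation and Hoechst stain, imaged at 20x; PNC prevalence scored by image analysis.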
ALDH1A1 block – qHTS Assay for Inhibitors of Aldehyde Dehydrogenase 1 (ALDH1A1) | Aldehyde dehydrogenase 1A1 (Homo sapiens), P00352 | Purified ALDH1A1, NADH fluorescence, propionaldehyde substrate | Potency, µM (highest dose often 75.3 µM), for the others: top-dose activity, negative = inhibition, usual class: inhibitors | 220,000 tested, 7.3% active | AID 1030, 2008;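 note: potency is the fitted concentration of half-maximal effect; plate controls were no enzyme wells and a reference inhibitor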
HTT aggregate – qHTS Multiplex Assay to Identify Dual Action Probes in a Cell Model of Huntington: Aggregate Formation (GFP); PC12 HttQ103-GFP aggregates, Acumen cytometry, 40 h; Potency, µM (series often up to 46.1 µM), for the others: top-dose activity change, negative = inhibition, actives largely listed as inhibitors; 220,000 tested, 1.1% active; AID 1688, 2009; active = well fitted curve in the direction sought with a large enough effect; inconclusive = small, poorly fitted or top-dose-only effect, or another doubt; inactive = no such curve, though single readings can be large; an effect the other way counts as inactive or inconclusive; note: potency is the fitted concentration of half-maximal effect; % is set by controls: 0 for no effect and ±100 for the full control effect; nearly all actives have a fitted effect of over 60% in size
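Huntingtin Q103 exon 1–GFP aggregates in induced PC12 cells (100 nM tebufenozide) were quantified by cytometry from lysates, with compounds dosed in titration.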
HTT cytoprotect – qHTS Multiplex Assay to Identify Dual Action Probes in a Cell Model of Huntington: Cytoprotection (ATP); PC12 HTT-Q103 induced, cytoprotection, ATP luminescence, 40 h; Potency, µM (doses to about 56.4 µM), inactives show cytoprotection (ATP increase), actives largely listed as activators; 230,000 tested, 0.14% active; AID 1471, 2008; active = well fitted curve in the direction sought with a large enough effect; inconclusive = small, poorly fitted or top-dose-only effect, or another doubt; inactive = no such curve, though single readings can be large; an effect the other way counts as inactive or inconclusive; note: potency is the fitted concentration of half-maximal effect; % of control where 0% means no effect; nearly all actives have a fitted effect of over 45% in size
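Quantitative HTS on tebufenozide-induced (100 nM) PC12 cells expressing HTTQ103 exon 1–GFP; compounds tested as a concentration series; survival measured via cellular ATP.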
RGS12 GoLoco inh – qHTS Assay for Inhibitors of RGS12 GoLoco Motif Activity (Red Fluorophore); Guanine nucleotide-binding protein G(i) subunit alpha-1 (Homo sapiens), P63096; Gai1:RGS12 GoLoco peptide FP, rhodamine, 10 min; Potency, µM (highest dose often 61.6 µM), for the others: at the top dose activity, negative = inhibition, hits mostly inhibitors; 230,000 tested, 0.44% active; active = well fitted inhibition curve with a large enough effect, not every such curve was filed as active; inactive = no such curve, though single readings can be large or run the other way; note: potency is the fitted concentration of half-maximal effect; % is set by controls: 0 for no effect and ±100 for the full control effect; nearly all actives have a fitted effect of over 30% in size
Target sequence (P63096 whole entry, looked up): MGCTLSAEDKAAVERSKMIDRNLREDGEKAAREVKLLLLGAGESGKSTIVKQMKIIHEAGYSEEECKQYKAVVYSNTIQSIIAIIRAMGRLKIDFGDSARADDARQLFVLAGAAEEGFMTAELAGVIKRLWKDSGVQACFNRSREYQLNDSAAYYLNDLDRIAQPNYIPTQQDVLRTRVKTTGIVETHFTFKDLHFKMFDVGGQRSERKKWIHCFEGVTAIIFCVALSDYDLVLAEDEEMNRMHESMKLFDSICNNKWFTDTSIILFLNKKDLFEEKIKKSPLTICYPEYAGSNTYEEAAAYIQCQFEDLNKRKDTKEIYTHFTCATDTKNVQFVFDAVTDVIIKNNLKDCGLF
HPGD block – qHTS Assay for Inhibitors of HPGD (15-Hydroxyprostaglandin Dehydrogenase) | AID 894, 2007 | purified HPGD, NADH fluorescence kinetic, PGE2 substrate | Potency, µM, for the others: top-dose activity change, negative = inhibition, hits mostly inhibitors | 15-hydroxyprostaglandin dehydrogenase [NAD(+)] (Homo sapiens), P15428 | 150,000 tested, 4.3% active; note: potency is the fitted concentration of half-maximal effect; % is set by controls: 0 for no effect and ±100 for the full control effect
Target sequence (P15428 whole entry, looked up): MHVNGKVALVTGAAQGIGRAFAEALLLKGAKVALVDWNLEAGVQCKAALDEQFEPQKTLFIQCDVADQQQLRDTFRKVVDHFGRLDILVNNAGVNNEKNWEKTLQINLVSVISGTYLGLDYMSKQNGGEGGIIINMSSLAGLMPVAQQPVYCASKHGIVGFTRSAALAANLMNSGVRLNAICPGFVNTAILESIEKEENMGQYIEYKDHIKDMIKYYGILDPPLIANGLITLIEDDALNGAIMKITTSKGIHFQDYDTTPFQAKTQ
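20 nM HPGD preincubated 15 min at room temperature with compound in 50 mM Tris-HCl pH 8, 0.01% Tween 20. Started with 1 mM NAD+ and 30 uM prostaglandin E2; NADH fluorescence (360/450 nm) read 5 times over 30-s intervals, last minus first.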
Active calls of the source: *; u = inconclusive; x = no result given; ! = repeats disagree; [ ] = another dose, or the depositor's remark. Unless noted, calls come from the whole dose curve; as a rule, active = well fitted inhibition curve with a large enough effect (not every such curve was filed as active); inconclusive = small, poorly fitted or top-dose-only effect, or another doubt; inactive = no such curve, though single readings can be large or run the other way.

SMILES	PNC assembly inh	ALDH1A1 block	HTT aggregate	HTT cytoprotect	RGS12 GoLoco inh	HPGD block
Cc1nnc(NC(=O)CSc2nnc(Cc3cccn3C)n2C)s1	-95*	22µM*	-16%	-6%	1%	-9%
S=C(c1ccc2c(c1)OCO2)N1CCOCC1	x	x	2%[9.22 µM]	-2%[10 µM]	-5%	x
Cc1ccc(NC(=O)CCC(=O)c2cccs2)cc1	-22	u	-23%	5%	11%	-11%
O=C(/C=C/c1ccc([N+](=O)[O-])cc1)N(c1ccccn1)C1CCCCC1	x	13µM*	-7%	-40%	11%	x
COC(=O)[C@@H]1C[C@@]2(O)[C@H](O)[C@H](O)[C@H](O)C[C@H]2N1Cc1ccc(N2CCN(C)CC2)cc1	x	22µM*	x	-27%	-27%	-17%
COc1ccc2c(c1)C=C(C(=O)OCc1cccnc1)CO2	x	8.9µM*	-1%	-22%	-3%	x
Cc1ccc(O)c(-c2cc(-c3cccc(F)c3)n[nH]2)c1	-17	-5%	19%	-26%	2%	16µM*
COc1cccc(C(=O)Nc2ccc(S(=O)(=O)Nc3onc(C)c3C)cc2)c1	19	15%	-9%	-2%	-3%	35µM*
CCOc1ccccc1NC(=O)C1CCN(C(=O)Cc2ccccc2)CC1	x	6%	-15%	-40%	43%	x
CCc1cccc(CC)c1N(COC)C(=O)Cn1nnc2ccccc21	33	-6%	4%	-1%	3%	-10%
COc1cc(CNc2ccc(N3CCCC3)cc2)cc(Cl)c1OC	x	u	x	x	10%	x
COc1ccccc1-c1ccc2ncnc(NC3CC3)c2c1	x	-4%	x	-79%	3%	x
O=C(Cn1nc(-c2ccccc2Cl)ccc1=O)Nc1ccc(Br)cc1	x	7.9µM*	1%[9.22 µM]	-7%[10 µM]	1%	x
COc1ccc(C2CC(c3ccc4ccccc4c3OC(C)=O)=NN2C(C)=O)cc1 (stereo not given)	x	x	8%[9.22 µM]	13%[10 µM]	-1%	x
Cn1c(SCC(=O)Nc2sccc2C(N)=O)nnc1-c1ccncc1	x	x	-2%[9.22 µM]	14%[10 µM]	8%	x
COc1ccc(-n2c(C)c([N+](=O)[O-])c3ccc(O)c(CN4CCCCC4)c32)cc1	4	u	10µM*	-7%	-19%	-16%
O=C(Cn1cc2c(n1)CCCC2)NCc1ccccn1	-19	2%	-2%	-12%	16µM*	-10%
Cc1c(C(=O)OCc2ccccc2)[nH]c2c1C(=O)CC(c1ccco1)C2 (stereo not given)	-82*	8.9µM*	-16%	-41%	19%	-28%
O=C(C(=S)N1CCOCC1)c1c[nH]c2ccccc12	x	3.2µM*	4%	-1%[10 µM]	-25%	x
CCC1=C2CC[C@H]3C(=O)N(C)C(=O)[C@H]3[C@H]2[C@@]2(C)C(=NCC(=O)OC)OC(=O)N2C1=O	x	-2%	x	-20%	2%	-7%
CC(=O)N[C@H](C(=O)O)C(C)(C)SN=O	x	2%	x	x	6%	5%
COc1cc(C=O)ccc1O	x	25µM*	x	-8%[1.9 µM]	1%	-15%
CSc1sc(C(=O)NCC2CC2)c(-c2cccs2)c1C#N	x	8.9µM*	-11%[9.22 µM]	1%[10 µM]	1%	x
Cc1n[nH]c(=S)n1/N=C/c1ccc(OCc2ccc(Cl)cc2)cc1	17	0%	u	-18%	2%	7.9µM*
O=C(c1ccc(-c2cccc(Cl)c2Cl)o1)N1CCOCC1	x	u	-6%	-54%	-5%	x
SMILES	PNC assembly inh	ALDH1A1 block	HTT aggregate	HTT cytoprotect	RGS12 GoLoco inh	HPGD block
COC(=O)c1ccc(C(NC(=O)OCc2ccccc2)/C(=C/[C@@H](C)C(=O)NCc2cc(C)on2)c2cccnc2)cc1 (stereo not given in full)	x	1%	x	-31%	4%	-6%
CN(C1=C(NC(=O)c2ccccc2)C(=O)c2ccccc2C1=O)C1CCS(=O)(=O)C1 (stereo not given)	95	u	22µM*	-9%[10 µM]	-5%	-27%
CCOC(=O)C1=C(Cc2ccc(C)cc2)C(=O)c2ccccc2C1=O	24	u	u	-47%	119%	13µM*
O=S(=O)(NCC(c1ccco1)N1CCOCC1)c1ccc(Cl)cc1 (stereo not given)	-29	-2%	19%	-1%[10 µM]	-6%	-12%
CCOc1ccc(-n2nnc3c(=O)n(CC(=O)Nc4cc(C)on4)cnc32)cc1	x	x	-1%[9.22 µM]	-14%[10 µM]	-4%	x
O=C(Cn1cnc([N+](=O)[O-])n1)N/N=C/c1ccc(O)cc1O	x	u	u	-109%	1%	x
NC(=O)/C=C/C(=O)Nc1ccc(Cl)cc1	x	2.2µM*	u	-184%	-7%	x
COCCn1c(=O)c(CCc2ccccc2)nc2cnc(Oc3ccc(OC)cc3)nc21	x	u	x	-97%	-1%	x
Clc1ccc(CSc2nnc(-c3ccncc3)o2)cc1	49	3%	10µM*	-1%	7%	-8%
CC1(C)Cc2c(sc3ncn(N)c(=N)c23)CO1	34	1%	-21%	22%	19%	-2%
CC(Cc1ccccc1)C(=O)NCCc1c[nH]c2ccccc12 (stereo not given)	x	u	x	-52%	3%	-30%
CC1=C(C(=O)Nc2ccc([N+](=O)[O-])cc2)C(c2cccc(C(F)(F)F)c2)NC(=S)N1c1ccccc1 (stereo not given)	30	14µM*	u	-15%	-8%	-18%
Nc1ncnc(N2CCc3ccccc32)c1[N+](=O)[O-]	x	-8%	2.5µM*	-7%	5%	x
O=c1c2ccccc2nc2n1CC/C2=C/N1CCN(c2cccc(C(F)(F)F)c2)CC1	9	4µM*	19%	-30%[0.074 µM]	x	x
CCOc1ccc(NC(=O)c2ccc(CSc3nnc(C)s3)cc2)cc1	x	10%	-19%[9.22 µM]	15%[10 µM]	7%	x
CCCCN1C(=O)/C(=C(/C#N)C(=O)N2CCCC2)c2ccccc21	x	x	0%[9.22 µM]	5%[10 µM]	-5%	x
Nc1nc(NC2CC2)c2ncn([C@H]3C=C[C@@H](CO)C3)c2n1	x	x	26%	-231%	2%	x
O=[N+]([O-])c1c(Nc2ccccc2O)ccc2nonc12	x	5%	10%	u	-3%	x
CC1CNCCN1S(=O)(=O)c1cccc2cnccc12 (stereo not given)	1	-1%	u	-45%	-12%	-7%
COc1ccc(CC(=O)NNS(=O)(=O)c2ccc(F)cc2)cc1OC	x	2%	11%[9.22 µM]	6%[10 µM]	12%	x
